tim23-1 inh = growth inhibitors of tim23-1 mutant yeast, primary screen, luminescence, uHTS | S. cerevisiae tim23-1 growth, BacTiter-Glo luminescence, 24 h | inhibition, % at 20 µM | 1.3% of 330,000 active;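 active means growth inhibition of the mutant yeast at or above 50%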;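 further: temperature-sensitive mutant grown at 25 °C; plate controls were DMSO-treated mutant yeast for no effect and medium wells lacking yeast for full effect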
tim10-1 inh = growth inhibitors of tim10-1 mutant yeast, primary screen, luminescence, uHTS. S. cerevisiae tim10-1 ts strain growth, BacTiter-Glo, 24 h. inhibition, % at 20 µM. 2.2% of 330,000 active. AID 463190, 2010;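 active means inhibition of at least 40%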;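 further: mutant grown at 25 °C; 0% = DMSO wells with yeast and 100% = wells holding no yeast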
Calb FLC = C. albicans growth inhibition with fluconazole, primary screen, CaCi-2 strain, Alamar Blue fluorescence; C. albicans CaCi-2 (fluconazole-resistant clinical isolate) + fluconazole, 48 h; AID 1979, 2009; growth inhibition, % (no concentration beside the values); 0.57% of 300,000 active;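 active means growth inhibition above about 58% in most replicates, limit read from the data, passing the limit was not always enough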;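 further: all wells also contain fluconazole at 8 µg/ml as a sub-toxic cotreatment; 0% = median of DMSO wells and 100% = median of geldanamycin control wells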
SKKanGAS inh = S. pyogenes SKKanGAS growth inhibitors in kanamycin, primary screen, streptokinase expression inhibitor project, SKKanGAS strain, BacTiter-Glo luminescence. inhibition, % at 7.5 µM. 6 h. AID 1662, 2009. 1.3% of 300,000 active;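 active means mean replicate score, as percent of positive control median, at least 50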;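 further: strain carries kanamycin resistance gene driven by streptokinase promoter and grows in 40 µg/ml kanamycin; loss of luminescence reflects streptokinase promoter inhibition or plain growth inhibition; 0% = median of DMSO wells and 100% = positive control at its reference dose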
TIM10 inh = growth inhibitors of isogenic TIM10 control yeast, primary screen, counter-screen for tim10-1 yeast inhibitor project, luminescence, uHTS. S. cerevisiae TIM10 strain growth, BacTiter-Glo luminescence, 24 h. inhibition, % at 10 µM. 1.4% of 330,000 active. AID 463195, 2010;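 active means inhibition of 40% or more at the single tested concentration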;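 further: wild-type TIM10 isogenic control strain grown at permissive 25 °C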
PfHsp90 yeast 2 = growth inhibition of PfHsp90-expressing yeast, primary screen, antimalarial PfHsp90 inhibitor project, S. cerevisiae, BacTiter-Glo luminescence, single point, set 2. BacTiter-Glo ATP, 48 h; yeast lacking PDR1 and PDR3 efflux regulators. inhibition, % at 9.4 µM. 0.32% of 310,000 active;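 active means every replicate shows inhibition above about 80%, whatever the replicate mean, limit read from the data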;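 further: 0% = DMSO neutral controls and 100% = 20 µM radicicol positive controls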
An asterisk follows results filed as active; ? = inconclusive; nt = no result shown. Rows were chosen to be rich in hits. Some 4.7% of all compounds tested hit in one or more screens of this group.

SMILES	tim23-1 inh	tim10-1 inh	Calb FLC	SKKanGAS inh	TIM10 inh	PfHsp90 yeast 2
Cc1cccc(NC(=O)NC2CCCCCCC2)c1	38	13	124*	nt	24	-10
O=c1c(Cc2c(F)cccc2Cl)c(O)ccn1CC1CCCO1 (stereo unspecified)	9	9	-6	7	3	10
CCc1cc(-c2n[nH]c(C)c2Oc2ccc(C(C)C)cc2)c(O)cc1O	-88	6	47	109*	18	nt
COC(=O)c1cc(C(=O)Cc2ccccc2)c[nH]1	10	-3	-1	-1	-2	nt
Cc1ccc(/C(O)=C/C(=O)C(=O)NC23CC4CC(CC(C4)C2)C3)cc1	19	-2	5	54*	-7	-9
c1ccc(CCNc2nc(-c3ccccn3)nc3ccccc23)cc1	6	28	3	113*	20	30
Cc1ccc(/C=C2\CCCC3=C2NC(=S)NC3c2ccc(C)cc2)cc1 (stereo unspecified)	19	33	-13	6	10	13
O=C(COC(=O)/C=C/c1ccc(OC(F)F)cc1)NC1CCCCCC1	1	0	nt	nt	-7	7
Cc1cccc(N2CCN(c3nc(C)cc(C)c3C#N)CC2C)c1 (stereo unspecified)	21	17	90*	22	-1	-4
Oc1c(Cl)cccc1C=Nc1cc(C(F)(F)F)ccc1N1CCCC1	33	22	2	5	22	0
O=C(N/N=C/c1ccc([N+](=O)[O-])o1)c1ccc(NS(=O)(=O)c2cccs2)cc1	26	18	23	72*	8	5
CCNc1c(NS(=O)(=O)c2ccc(F)c(Cl)c2)c(=O)oc2ccccc12	1	-19	-1	-6	8	-2
O=C(Nc1ccc(C2=NCCN2)cc1)c1ccc(Cl)c(C(=O)Nc2ccc(C3=NCCN3)cc2)c1	-110	-31	?	-1	-76	nt
CCCN(CCC)c1nc(-c2ccccn2)nc2ccccc12	-21	17	-4	97*	32	-4
COC(=O)c1sc(-c2ccc(C(C)(C)C)cc2)cc1NC(=O)CSCC(=O)O	8	15	-2	57*	10	-32
CC(/C=C1\SC(=S)N(NS(=O)(=O)c2ccccc2)C1=O)=C\c1ccccc1	41	2	-10	57*	3	-24
O=S(=O)(c1ccc(Oc2ccc(S(=O)(=O)N(CCO)CCO)cc2)cc1)N(CCO)CCO	-3	5	-15	-7	-1	-6
CCC(=O)Nc1cccc(C(=O)c2ccccc2)c1	13	-1	-8	-11	5	6
CCCSC(=S)c1c(C)[nH]n(-c2ccccc2)c1=O	14	14	5	89*	17	-58
CCCNC(=O)c1ccc2c(=O)c(O)c(-c3ccc(OC)cc3)[nH]c2c1	-20	-36	82*	8	-14	17
CCOC(=O)C1CCN(C2CCN(C(=O)c3oc4c(C)c(C)ccc4c3C)CC2)CC1	5	3	2	8	2	-5
O=C(CSc1nnc(-c2ccc(O)cc2)o1)N1CCOCC1	-10	2	-7	-3	-12	-11
CC(C)C(Sc1nc(-c2ccccc2)cc(-c2ccccc2)c1C#N)C(=O)O (stereo unspecified)	19	18	87*	53*	24	-9
CCOC(=O)c1sc(NCc2ccco2)c(-c2nc3ccccc3s2)c1N	26	32	-2	2	20	-13
COCCn1c(N)c(N(Cc2ccccc2)C(=O)CSCC(=O)Nc2ccc(OC)cc2)c(=O)[nH]c1=O	-12	-4	2	-3	-5	nt
SMILES	tim23-1 inh	tim10-1 inh	Calb FLC	SKKanGAS inh	TIM10 inh	PfHsp90 yeast 2
CCc1ccc(C(=O)NNc2ccc(F)cc2)cc1	14	-15	80*	-6	-43	4
O=C(COc1ccccc1)Nc1ccc(-c2ccc(N3CCOCC3)nn2)cc1	-8	-13	-8	2	-9	15
Cc1ccc(OCCCC(=O)Nc2nc3ccccc3[nH]2)cc1	-20	-12	110*	7	9	10
COc1ccccc1C(=O)NNC(=O)c1ccc(Br)o1	8	-13	-11	0	-1	11
COc1ccc2nc(NC(=O)c3ccc(NS(=O)(=O)c4cccs4)cc3)sc2c1	3	8	-2	63*	11	8
N#Cc1c(-c2ccccc2)nc(SCC(=O)Nc2ccccc2)[nH]c1=O	nt	nt	nt	nt	nt	-7
COc1ccc(-c2nnc(SCc3ccc(C(=O)O)cc3)n2C)cc1OC	1	9	9	0	5	9
Cc1ccc(C2=CSC3=NNC4(CCCCC4)NN23)cc1	13	11	111*	-2	3	-4
CCCc1cc(NCCCn2ccnc2)n2nc(C)c(-c3ccccc3)c2n1	-3	18	-1	0	17	12
O=[N+]([O-])c1cccc(C=Nc2cccc3ccccc23)c1O	48	26	101*	13	20	4
O=C(NCCc1ccc(Cl)cc1)c1ccc2c(c1)OCCO2	-4	-10	7	-3	-10	9
Fc1ccc(C(CCNCc2ccccn2)c2ccc(Cl)cc2)cc1 (stereo unspecified)	20	35	-33	64*	24	-1
CCOC(=O)NC1(NC(C)C)Oc2ccccc2O1	14	12	4	7	20	0
NNC(=S)Nc1cccc(Cl)c1	26	20	92*	-5	5	-17
O=C(COC(=O)c1cc(Cl)nc(Cl)c1)NCc1ccc2c(c1)OCO2	-14	-14	nt	nt	-12	-22
O=C1/C(=C/c2cccnc2)SC(=S)N1NS(=O)(=O)c1ccccc1	14	8	22	1	-1	-21
C=C(C)COc1ccc(-c2[nH]ncc2Oc2cccc(OC)c2)c(O)c1	13	-41	-6	76*	39	110*
CC(C)(C)c1csc(NC(=O)C2COc3ccccc3O2)n1 (stereo unspecified)	40	35	-4	3	23	-22
C=C(C)COc1ccc(-c2[nH]ncc2Oc2ccccc2OCC)c(O)c1	16	30	3	77*	-6	-23
C#CCOCCOCCOCCNc1nc(N2CCN(C(=O)[C@H](CC(N)=O)n3cc(C(N)[C@@H](C)CC)nn3)CC2)nc(N2CCN(C(=O)[C@H](CCC(=O)O)n3cc([C@@H](N)CCCCN)nn3)CC2)n1 (stereo partly specified)	6	-1	nt	nt	9	2
CC1CCN(Cc2c(C(=O)N/N=C/c3cc(Cl)ccc3O)nnn2-c2nonc2N)CC1	24	26	?	66*	25	-11
C=COCCNC(=S)Nc1cccc(Cl)c1	3	28	-1	-5	9	1
Cc1ccc(NC(=O)c2nc(S(=O)(=O)Cc3ccccc3)ncc2Cl)cc1	50	-114	8	15	-59	104*
O=C(NCc1cccnc1)c1ccc(-c2cccc(Cl)c2Cl)o1	25	36	61*	12	19	13

Compound activity (PubChem)
